{
  "source": "ChEMBL document CHEMBL3988442",
  "about": "“University of Dundee, Small-Polar-MMV Screening Library” (2021)",
  "note": "Hit rate of the full screen: of about 48,000 compounds, about 13,000 (27%) showed an effect of 50% or more. This is one part of the list.",
  "data": [
    {"system": "Wolbachia pipientis", "test": "Anti-Wolbachia Cell-Based Screen", "format": "functional", "design": "scale not given: in the data most compounds retested in dose-response had high values", "settings": "5 µM", "units": {"Percent Effect": "%"}, "values": [
      {"compound": "Cn1cc(CNc2cnn(CCO)c2)c(-c2ccncc2)n1", "Percent Effect": -19.35},
      {"compound": "Cc1occc1C(=O)N1Cc2nccn2CC(CN(C)C)C1.O=C(O)C(F)(F)F", "note": "(configuration not stated)", "Percent Effect": 7.658},
      {"compound": "Cc1nc(CN(C)Cc2cnc(N3CCOCC3)s2)no1", "Percent Effect": 89.45},
      {"compound": "CNC(=O)CCc1cc(C)nc(C2CCN(C(=O)CN(C)C)CC2)c1", "Percent Effect": 154.4},
      {"compound": "COc1ccc(CNC2CCN(CCc3ccncc3)CC2)cc1O", "Percent Effect": -10.08},
      {"compound": "CC(C)(C)n1ncc(C(=O)NCCCC(N)=O)c1C(F)(F)F", "Percent Effect": 6.459},
      {"compound": "CC(c1ccccc1)n1c(SCC(=O)O)nnc1-c1ccccc1Cl", "note": "(configuration not stated)", "Percent Effect": 9.035},
      {"compound": "O=C(c1ccco1)N1CCCn2cnc(COCC3CC3)c2C1", "Percent Effect": -7.899},
      {"compound": "CCCC(=O)N1CCC(c2nn(C)c(=O)n2-c2ccccc2)CC1", "Percent Effect": 0.6972},
      {"compound": "COc1ccc(NC(=O)NC(C)c2nc[nH]n2)cc1Cl", "note": "(configuration not stated)", "Percent Effect": -12.73},
      {"compound": "COCCN1CCC2(CC1)CC(c1cccnc1)C(=O)N2C", "note": "(configuration not stated)", "Percent Effect": 119.4},
      {"compound": "Fc1cnc(N2CC[C@@H]3O[C@@H](COCc4ccccn4)CC[C@@H]32)nc1.O=C(O)C(F)(F)F.O=C(O)C(F)(F)F", "Percent Effect": -20.87},
      {"compound": "COCc1cc(CNC(=O)c2c(C)c(C)cc(C)c2C)n[nH]1", "Percent Effect": -1.645},
      {"compound": "NC(=O)c1cnn2c(C3CCN(CCO)CC3)ccnc12", "Percent Effect": 128.9},
      {"compound": "c1cc2c(cc1CN1CCC(Cc3noc(C4CC4)n3)CC1)OCCO2", "Percent Effect": 75.34},
      {"compound": "Cc1cccnc1C(Cc1ccsc1)NC(=O)Cn1cccnc1=O", "note": "(configuration not stated)", "Percent Effect": 151.6},
      {"compound": "COCC1CC2(CCN(Cc3cnn(C)c3)CC2)CN1c1ncccn1.O=C(O)C(F)(F)F.O=C(O)C(F)(F)F", "note": "(configuration not stated)", "Percent Effect": -8.289},
      {"compound": "CC(NC(=O)c1cc2n(n1)CCCN(C(C)C)C2)c1cn2ccsc2n1", "note": "(configuration not stated)", "Percent Effect": 13.56},
      {"compound": "C1CC1c1nsc(N2CCN(C3CC3)CC2)n1", "Percent Effect": -1.801},
      {"compound": "Cc1n[nH]c(C)c1-c1cc(-c2cc[nH]c2)nc(N)c1C#N", "Percent Effect": 123.5},
      {"compound": "CCCc1nc(CN2CCCC2Cn2cncn2)no1", "note": "(configuration not stated)", "Percent Effect": 115.4},
      {"compound": "CC(C)S(=O)(=O)NC(=O)c1cc(-c2cccc(Cl)c2)no1", "Percent Effect": -50.72},
      {"compound": "CSC1(CNc2ccc(Br)cn2)CCOCC1", "Percent Effect": -9.614},
      {"compound": "CNC(=O)c1cccc(CN2CCC(N(C)Cc3noc(C)n3)C2)c1", "note": "(configuration not stated)", "Percent Effect": 9.379},
      {"compound": "Cc1cc(C)c(Cn2cncn2)cc1CN1CC[C@H]2CC[C@@H](C1)N2", "Percent Effect": 27.46},
      {"compound": "CCn1ccnc1CN(C)Cc1nc(CCC(C)C)no1", "Percent Effect": -3.993},
      {"compound": "COCCn1cc(C(=O)N2CCCC2c2noc(C)n2)ccc1=O", "note": "(configuration not stated)", "Percent Effect": 10.03},
      {"compound": "O=C(O)C(F)(F)F.O=C(c1c[nH]cn1)N1CCOCC2(C1)CN(c1ccccc1)C(=O)CO2", "note": "(configuration not stated)", "Percent Effect": 97.27},
      {"compound": "Cc1nc2c(c(NCc3ccccc3)n1)CCN(C(=O)C1CCC1)CC2", "Percent Effect": -5.333},
      {"compound": "COc1ccc2c(c1)nc1n2[C@@H](CNCc2nccs2)COC1", "Percent Effect": 4.423},
      {"compound": "NC(=O)C(NC(=O)CCc1ccc(Cl)s1)c1ccccc1", "note": "(configuration not stated)", "Percent Effect": 7.544},
      {"compound": "CCN1C[C@H]2CCN(C(=O)Nc3ccccc3C)CC[C@H]2S1(=O)=O", "Percent Effect": 5.146}
    ]}
  ]
}
